Bioassay records deposited in PubChem BioAssay by National Center for Advancing Translational Sciences (NCATS).
RECQ1 inh-1 – inhibitors of human RECQ1 DNA helicase; RECQ1 DNA unwinding, red fluorescence kinetic read; P46063; Potency, µM (doses to about 57.3 µM), without a hit: at the top dose activity, negative = inhibition, usual class: inhibitors; 240,000 compounds, 0.54% hits; AID 2549;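 further: plate controls were vehicle for no effect and no enzyme for full effect; nearly all actives have a fitted effect of over 30% in size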
Target sequence (P46063 whole entry, looked up): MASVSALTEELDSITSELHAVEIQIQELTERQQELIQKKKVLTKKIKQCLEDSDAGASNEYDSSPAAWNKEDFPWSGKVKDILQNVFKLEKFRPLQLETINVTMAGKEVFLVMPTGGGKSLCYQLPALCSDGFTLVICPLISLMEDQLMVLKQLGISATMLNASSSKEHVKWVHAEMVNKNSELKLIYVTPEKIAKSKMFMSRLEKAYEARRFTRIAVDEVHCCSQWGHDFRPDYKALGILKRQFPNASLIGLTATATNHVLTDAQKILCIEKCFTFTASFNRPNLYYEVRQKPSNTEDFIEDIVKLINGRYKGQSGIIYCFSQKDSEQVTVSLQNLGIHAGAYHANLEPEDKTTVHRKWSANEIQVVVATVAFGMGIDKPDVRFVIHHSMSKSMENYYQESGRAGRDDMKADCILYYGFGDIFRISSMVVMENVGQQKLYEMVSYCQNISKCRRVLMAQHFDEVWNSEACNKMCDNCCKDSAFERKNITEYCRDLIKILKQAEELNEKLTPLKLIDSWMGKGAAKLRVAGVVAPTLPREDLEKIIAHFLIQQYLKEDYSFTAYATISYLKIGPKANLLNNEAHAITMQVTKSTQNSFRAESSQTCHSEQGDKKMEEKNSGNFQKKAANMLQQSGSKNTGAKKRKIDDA
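RECQ1T1 50 nM; forked duplex (20 bp + 30-nt ss tails) 200 nM, ATP 2 mM final; pH 8.0, 2 mM MgCl2, 2.5 ug/ml poly(dI-dC); 15 min compound preincubation; discontinuous kinetic read over 2 h at RT.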
GoLoco inh red – blocks human Gai1 binding to RGS12 GoLoco peptide, red readout | P63096 | Gai1:RGS12 GoLoco peptide FP, rhodamine, 10 min | Potency, µM (top dose mostly 61.6 µM), for the others: top-dose activity, negative = inhibition, most hits filed as inhibitors | 230,000 compounds, 0.44% hits; active means well fitted inhibition curve with a large enough effect, not every such curve was filed as active; inactive means no such curve, though single readings can be large or run the other way; further: nearly all actives have a fitted effect of over 30% in size
BLM inh-1 – blocks DNA unwinding by human BLM helicase. P54132. 350,000 compounds, 0.2% hits. recombinant BLM DNA unwinding, fluorescence dequenching. Potency, µM (series often up to 56.1 µM), without a hit: at the top dose activity change, negative = inhibition, hits mostly inhibitors;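 further: plate controls were vehicle for no effect and no enzyme for full effect; nearly all actives have a fitted effect of over 35% in size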
TexasRed fluor – alters Texas Red total fluorescence, flagging assay interference. AID 1479. TRb/SRC2 Texas Red total fluorescence interference. Potency, µM (doses to about 106 µM), without a hit: top-dose fluorescence change, negative = quenching. 280,000 compounds, 0.29% hits; active means well fitted curve in either direction with a large enough effect; inconclusive means small, poorly fitted or top-dose-only effect
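Human TRβ ligand-binding domain (0.6 uM) and Texas Red SRC2 peptide (20 nM) in Tris buffer with 1 uM T3 and 5% DMSO were incubated with pinned compound for 5 hr at ambient temperature. Total fluorescence was computed as S + 2P (555/632 nm).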
TRb SRC2 PPI – TRbeta-SRC2 interaction inhibition; TRbeta-SRC2 peptide binding, fluorescence polarization; receptor liganded with 1 µM T3; Potency, µM (titrated, usually from 106 µM), for inactives: top-dose activity change, negative = inhibition, hits mostly inhibitors; P10828; 280,000 compounds, 0.065% hits;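 further: plate controls were bound peptide for no effect and peptide without receptor for full effect; nearly all actives have a fitted effect of over 50% in size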
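Fluorescence polarization of 20 nM Texas Red SRC2 peptide (20-aa NR interaction domain) bound to 0.6 uM human TRb ligand-binding domain, with 1 uM T3, after 5 hr at ambient temperature; inhibition seen as decreased polarization.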
APE1 inh-1 – APE1 (human) endonuclease inhibition; recombinant APE1, TAMRA/BHQ-2 abasic DNA cleavage fluorescence; Potency, µM (highest dose often 65.8 µM), for inactives: at the highest dose activity change, negative = inhibition, hits mostly inhibitors; 350,000 compounds, 0.35% hits; AID 2517;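 further: plate controls were vehicle for no effect and reference inhibitor for full effect; nearly all actives have a fitted effect of over 55% in size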
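Quantitative HTS: incision of a TAMRA/BHQ-2 double-stranded substrate bearing a tetrahydrofuran abasic site by 0.75 nM APE1 raises fluorescence. Substrate 50 nM final, added after 15 min compound preincubation at room temperature; progress as third-minus-first kinetic read difference.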
Endo IV inh – counter-screen for APE1 inhibitors: inhibitors of E. coli endonuclease IV | 560 compounds, 4% hits | Potency, µM (series often up to 27.1 µM), without a hit: at the highest dose activity change, negative = inhibition, actives largely listed as inhibitors | E. coli Endo IV, fluorogenic AP-site DNA cleavage | shares compounds with APE1 inh-1;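 further: plate controls were uninhibited enzyme wells for no effect and no enzyme buffer wells for full effect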
APE1 inh-2 – confirmation of inhibitors of human APE1 endonuclease; purified APE1, fluorogenic abasic-site DNA cleavage; shares compounds with APE1 inh-1; 750 compounds, 44% hits; Potency, µM (highest dose often 57.1 µM), for the others: at the highest dose activity change, negative = inhibition, most hits filed as inhibitors; further: nearly all actives have a fitted effect of over 30% in size
BLM inh-2 – confirmation of inhibitors of human Bloom syndrome helicase BLM | shares compounds with BLM inh-1 | Potency, µM, inactives show max response, negative = inhibition, actives largely listed as inhibitors | BLM DNA unwinding, fluorescence quenching, biochemical | 220 compounds, 40% hits;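 further: strand separation dequenches TAMRA so unwinding raises red fluorescence; series mostly up to about 69 µM; nearly all actives have a fitted effect of over 45% in size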
RECQ1 inh conf – confirmation of human RECQ1 helicase inhibitors. shares compounds with RECQ1 inh-1. RECQ1 helicase DNA unwinding, fluorescence. Potency, µM (top dose mostly 229 µM), for inactives: at the top dose activity change, negative = inhibition, actives largely listed as inhibitors. 610 compounds, 28% hits. AID 2708; further: nearly all actives have a fitted effect of over 45% in size
ADP FP counter – displaces ADP in a fluorescence polarization counter-screen for RECQ1 hits; 530 compounds, 27% hits; AID 2711; shares compounds with RECQ1 inh-1; ADP fluorescence polarization displacement counterscreen; Potency, µM (highest dose often 228 µM), for inactives: at the highest dose activity change, negative = inhibition, most hits filed as inhibitors; further: nearly all actives have a fitted effect of over 45% in size
RECQ1 inh-2 – RECQ1 helicase inhibition confirmed, round 2; AID 504841; shares compounds with RECQ1 inh-1; Potency, µM (top dose mostly 119 µM), for the others: at the highest dose activity, negative = inhibition, usual class: inhibitors; recombinant RECQ1 DNA unwinding, red fluorescence; 1,100 compounds, 15% hits; further: nearly all actives have a fitted effect of over 50% in size
* hit, by the source's call; ? = inconclusive; . = no result given; ! = repeats disagree; [ ] = remark or other dose. Hits are enriched below; roughly 0.9% of the tested compounds scored in any of these assays. Unless noted, the call rests on the fitted dose curve; in most records, active means well fitted curve in the direction sought with a large enough effect; inconclusive means small, poorly fitted or top-dose-only effect, or another doubt; inactive means no such curve, though single readings can be large; an effect the other way counts as inactive or inconclusive. Unless noted, on the % scale 0 is the no-effect control and ±100 the full control effect; potency means the concentration at half of the fitted maximal effect.

SMILES	RECQ1 inh-1	GoLoco inh red	BLM inh-1	TexasRed fluor	TRb SRC2 PPI	APE1 inh-1	RECQ1 inh-2	others
CC(C)(C)OOC(C)(C)c1ccc(C(C)(C)OOC(C)(C)C)cc1	.	.	.	-5%[201 µM]	1%[201 µM]	.	.
CCCCCCCCCCCCCCC(Br)C(=O)O (centres undefined)	.	.	.	-2%[201 µM]	6%[201 µM]	.	.
NCC(O)c1cc(O)c(O)cc1F (centres undefined)	?	5%	.	3%	1%	1.1µM*!	.	Endo IV inh=-2%[57.1 µM];APE1 inh-2=-20%
CCc1nnc(NC(=O)CSc2ccc(-c3ccco3)nn2)s1	?	27%	14µM*	-14%	-9%	?	-14%	APE1 inh-2=?;BLM inh-2=?
COP(=O)(OC)Oc1ccc([N+](=O)[O-])cc1	.	.	.	-4%[201 µM]	-2%[201 µM]	.	.
CCC[CH2][Sn]1([CH2]CCC)[O]C(=O)C=CC(=O)[O]1	.	.	.	-4%[201 µM]	-8%[201 µM]	.	.
O=c1c(O)c(-c2ccc(O)c(O)c2)oc2cc(O)cc(O)c12	1.8µM*!	-1%	-14%	?	6%	1.3µM*!	.	Endo IV inh=-63%[57.1 µM];APE1 inh-2=-37%;RECQ1 inh conf=?;ADP FP counter=13µM*
O=C(OC1Cc2c(O)cc(O)cc2OC1c1cc(O)c(O)c(O)c1)c1cc(O)c(O)c(O)c1 (centres undefined)	1.6µM*	-4%	?	-9%	5%	0.28µM*	.	Endo IV inh=9%[57.1 µM];APE1 inh-2=0.089µM*
Cc1c2ccncc2c(C)c2c1[nH]c1ccccc12	4.5µM*!	15%	124%	-3%	4%	?	.	Endo IV inh=1µM*;APE1 inh-2=?;RECQ1 inh conf=?
CNC(C)Cc1ccc(OC)cc1 (centres undefined)	-12%	.	-10%	-1%	1%	-4%	.
Oc1cc(O)c2c(c1)OC(c1cc(O)c(O)c(O)c1)C(O)C2 (centres undefined)	35µM*	-26%	-27%	-12%	1%	10µM*	.	Endo IV inh=16%[57.1 µM];APE1 inh-2=5µM*
Cc1cccn2c(=O)c(C=Nc3ccccc3)c(NCc3ccco3)nc12	?	.	0%	2%	1%	?	12%
CC(C)n1c(=O)c(C=Nc2ccc(S(N)(=O)=O)cc2)c(O)n(Cc2ccco2)c1=O	?	81%	-4%	-2%	24%	?	-13%
CCCN1CCc2cccc3c2C1Cc1ccc(O)c(O)c1-3 (centres undefined)	-16%	22%	.	-7%	2%	0%	.	Endo IV inh=-2%[57.1 µM];APE1 inh-2=-24%
CCN(CC)C(=O)c1ccc2c(c1)C1C(Cl)C(Sc3ccccc3[N+](=O)[O-])CC1C(C(=O)O)N2 (centres undefined)	-22%	18%	-25%	?	?	-11%	.	RECQ1 inh conf=?;ADP FP counter=126µM*
Brc1ccc(Oc2ccccc2)cc1	.	.	.	0%[201 µM]	-3%[201 µM]	.	.
C=CCn1c(O)c(/C(CC)=N/NC(=S)Nc2ccccc2)c(=O)[nH]c1=O	-12%	2%	-2%	2%	-4%	?	.	APE1 inh-2=?
O=S(=O)(O)C(F)(F)C(F)(F)C(F)(F)C(F)(F)C(F)(F)C(F)(F)F	.	.	.	-3%[201 µM]	-3%[201 µM]	.	.
CCCCCCCCCCCCN(C)C	.	.	.	1%[201 µM]	6%[201 µM]	.	.
CC(C)CCNC(=O)c1c(N)n(CC2CCCO2)c2nc3ccccc3nc12 (centres undefined)	?	3%	?	-4%	?	?	-20%
O=C(O)c1c(Cl)ccc2cc(Cl)cnc12	.	.	.	-7%[201 µM]	-2%[201 µM]	.	.
CC(C)NC(C)Cc1ccc(I)cc1 (centres undefined)	1%	-6%	-4%	-2%	10%	8%	.	Endo IV inh=-5%[57.1 µM];APE1 inh-2=-19%
CCC(C)NC(=O)c1c(N)n(CCCOC)c2nc3ccccc3nc12 (centres undefined)	?	4%	?	-2%	?	-10%	-11%
CCOC(=O)C(Cl)Cc1cc(-n2nc(C)n(C(F)F)c2=O)c(F)cc1Cl (centres undefined)	.	.	.	0%[201 µM]	-6%[201 µM]	.	.
CCCCn1c(NS(=O)(=O)c2ccccc2)c(C(=O)OCC)c2nc3ccccc3nc21	-3%	2%	1.4µM*	?	-17%	3%	.	BLM inh-2=-10%
SMILES	RECQ1 inh-1	GoLoco inh red	BLM inh-1	TexasRed fluor	TRb SRC2 PPI	APE1 inh-1	RECQ1 inh-2	others
CCC(C)NC(=O)c1c(N)n(CC2CCCO2)c2nc3ccccc3nc12 (centres undefined)	?	4%	?	0%	?	-3%	-28%
O=c1cc(-c2ccc(O)c(O)c2)oc2cc(O)cc(O)c12	13µM*	5%	35µM*!	?	15%	5µM*	3.2µM*	RECQ1 inh conf=?
CCOP(=O)(OCC)OP(=O)(OCC)OCC	.	.	.	-1%[201 µM]	6%[201 µM]	.	.
Cc1ccc(CSc2n[nH]c(N)n2)cc1	28µM*	12%	-8%	-4%	1%	11%	-6%
CCOC(=O)c1c(N)n(CCN2CCCCC2)c2nc3ccccc3nc12	-4%	6%	38%	-2%	-3%	2%	.
O=c1c2ccccc2nc(/C=C/c2cccnc2)n1Cc1ccccc1	-7%	1%	-6%	-1%	-6%	?	.	APE1 inh-2=28µM*
O=P(OCC(Br)CBr)(OCC(Br)CBr)OCC(Br)CBr (centres undefined)	.	.	.	2%[201 µM]	-6%[201 µM]	.	.
